High-throughput results from PubChem.
NS1 inh = blocks influenza NS1 protein function | Potency, µM (doses to about 46.1 µM) | 270,000 tested, 0.4% active | AID 2326; calls by dose curve; note: actives are rising curves; nearly all actives have a fitted effect of over 50% in size
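In this qHTS, NS1 from influenza A is expressed in budding yeast, where it slows growth. Cells are switched from glucose to 2% galactose medium (pH 6.0, -URA), treated with compound, and growth recovery is read at OD600.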
LmPK inh = LmPK (Leishmania mexicana) enzyme inhibition; Q27686; purified LmPK, Kinase-Glo ATP luminescence, 1 h; Potency, µM (series often up to 57.5 µM), hits mostly inhibitors; 290,000 tested, 0.37% active; AID 1721
Target sequence (Q27686 whole entry, looked up): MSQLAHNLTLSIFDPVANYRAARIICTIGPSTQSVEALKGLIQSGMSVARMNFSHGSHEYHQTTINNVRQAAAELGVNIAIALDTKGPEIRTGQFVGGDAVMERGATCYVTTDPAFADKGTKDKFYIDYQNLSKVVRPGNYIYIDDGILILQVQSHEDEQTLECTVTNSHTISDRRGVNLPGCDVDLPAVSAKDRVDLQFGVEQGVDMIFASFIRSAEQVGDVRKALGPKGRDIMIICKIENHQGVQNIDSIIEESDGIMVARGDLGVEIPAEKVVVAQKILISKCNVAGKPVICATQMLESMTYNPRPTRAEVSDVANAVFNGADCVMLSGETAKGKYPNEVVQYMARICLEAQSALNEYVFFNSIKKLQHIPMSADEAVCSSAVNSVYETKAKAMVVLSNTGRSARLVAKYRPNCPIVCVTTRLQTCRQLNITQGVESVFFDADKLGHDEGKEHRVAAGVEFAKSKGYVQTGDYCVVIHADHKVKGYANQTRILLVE
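Kinase-Glo luminescence read after 1 h RT reaction of 0.1 nM LmPK with 0.5 mM PEP and 0.1 mM ADP. Activity scaled between uninhibited and enzyme-free controls.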
FBPA Giardia inh = blocks Giardia fructose-bisphosphate aldolase activity. A8B2U2. purified Giardia FBPA. Potency, µM (top dose mostly 59.6 µM), most hits filed as inhibitors. 290,000 tested, 0.71% active; note: nearly all actives have a fitted effect of over 55% in size
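Giardia FBPA (40 nM reagent) was preincubated 10 min at RT with compound (up to 57.5 uM final), then substrate plus GAPDH/TPI/NAD/arsenate coupling system with diaphorase/resazurin was added; resorufin fluorescence (525/598 nm) was read after 20 min.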
Shiga toxin inh = inhibitors of Shiga toxin in Vero cells. 290,000 tested, 9.2% active. Vero cells, Shiga toxin protein synthesis inhibition reporter. AID 2315. inhibition, % at 38.7 µM; in the data active = inhibition mostly above about 28%, no sharp cut-off; inactive = mostly below about 43%
Cycloheximide cs = affects cycloheximide protein synthesis inhibition readout, counter-screen | cell reporter, cycloheximide protein synthesis inhibition counterscreen | max response, % | 300,000 tested, 12% active; in the data active = max response mostly above about 13%, no sharp cut-off; inactive = mostly below about 14%; note: read at 38.3 µM for the half of the compounds with a filed dose
A number is an active result; n = inactive; u = inconclusive; x = not tested or not shown; [ ] = dose if it differs, or a comment. Shown are actives, neighbours in structure and some others; about 14% of the full set was active somewhere. Unless noted, calls come from the whole dose curve; as a rule, active = well fitted curve in the direction sought with a large enough effect; inconclusive = small, poorly fitted or top-dose-only effect, or another doubt; inactive = no such curve, though single readings can be large; an effect the other way counts as inactive or inconclusive.

SMILES	NS1 inh	LmPK inh	FBPA Giardia inh	Shiga toxin inh	Cycloheximide cs
Cc1ccc(CNc2ccc(N3C(=O)CC(C)C3=O)cc2[N+](=O)[O-])cc1 (centres undefined)	n	n	n	n	n
CCc1ccc(NC(=O)CCCNC(=O)Cn2cnc3sc(C)c(C)c3c2=O)cc1	n	n	n	n	n
O=C(Nc1ccnn1C1CCN(C(=O)c2cc(Cl)ccc2F)CC1)C1CCOC1 (centres undefined)	n	n	n	n	n
O=C(NCC(=O)N1CCOCC1)c1ccc(Cl)cc1	n	n	x	n	17.8
O=c1c2c3c(sc2nc2n1CCCCC2)CCCC3	n	n	n	96.7	30.8
O=C(N/N=C\c1cccnc1)c1ccc(Cl)s1	n	n	n	n	n
CCCn1nc2cc(C(=O)NCCc3cccs3)ccc2c1OCC	n	n	n	73.4	28.5
O=C(CSCc1c(Cl)cccc1Cl)Nc1ccc2c(c1)OCCO2	n	n	n	76.3	59.3
Cc1ccc(NC(=O)Nc2cccs2)c(Cl)c1	n	n	n	107	57
O=C(Nc1ccc(NC(=O)c2ccc([N+](=O)[O-])cc2[N+](=O)[O-])cc1)c1ccco1	n	n	n	n	n
O=C(COc1ccccc1N1C(=O)C2C3C=CC(C3)C2C1=O)c1ccccc1 (centres undefined)	n	n	n	n	n
COc1ccc(C)cc1-n1c(-c2ccncc2)n[nH]c1=S	n	10µM	n	n	n
CCC(=O)Nc1cc(C(=O)OCC(=O)c2ccccc2Cl)ccc1C	n	n	x	106	45
CC(=O)c1ccc(OCC(=O)Nc2ccc3nc(C)sc3c2)cc1	n	n	n	n	n
Cc1ccc(CCNS(=O)(=O)c2ccc3c(c2)NC(=O)C(C)C(=O)N3)cc1 (centres undefined)	n	n	n	n	n
CN(C)c1ccc(CC2C(=O)Nc3ccccc32)cc1 (centres undefined)	n	n	u	50	22
Cc1c(C)c(C)c(S(=O)(=O)Nc2ccc3[nH]c(=O)[nH]c3c2)c(C)c1C	n	n	n	n	n
O=C(N/N=C/c1cn(-c2ccccc2)nc1-c1cc2ccccc2o1)c1ccccc1Br	n	n	n	100	66
CC(C)(C)c1ccc(-c2nnc3sc(-c4ccncc4)nn23)cc1	n	n	n	n	14.2
Cc1ccc(NC(=O)CSc2nnc(-c3ccccn3)n2C)cc1	n	n	n	n	n
CC(c1nccs1)N(C)C(=O)CCc1nnc(-c2ccc(-c3ccccc3)cc2)o1 (centres undefined)	n	n	n	n	26.1
O=C(N1CCOCC1)N1CCN(c2nc(-c3ccccc3)cs2)CC1	n	n	n	n	30.3
CCc1ccccc1NC(=O)COC(=O)C1C2CC3OC(=O)C1C3C2 (centres undefined)	n	n	n	n	n
Cc1ccc(C(=O)CCC(=O)N2CCN(c3ccc(F)cc3)CC2)cc1	n	n	n	n	n
COc1ccccc1NC(CC(=O)c1ccccc1)C(=O)OCC(=O)c1ccc(Br)cc1 (centres undefined)	n	n	n	115	102
SMILES	NS1 inh	LmPK inh	FBPA Giardia inh	Shiga toxin inh	Cycloheximide cs
COc1ccc(OC(C)C(=O)NC(C)c2ccccc2)cc1 (centres undefined)	n	n	n	n	n
COc1ccc(/C=N/NC(=S)Nc2cccc(C(=O)O)c2)cc1	x	n	n	156	41
Cc1nnc(Oc2ccc([N+](=O)[O-])cc2)c2ccccc12	n	n	n	n	n
CCNC(=O)N1CCCC(C(=O)c2ccc(C(F)(F)F)cc2)C1 (centres undefined)	n	n	n	n	n
C=CCn1cccc(C(=O)Nc2ccc(OC)c(OC)c2)c1=O	x	n	n	n	n
O=C(O)Cc1sc(-c2ccc(Cl)cc2)nc1-c1ccccc1	n	n	n	n	n
O=C(NCC1CCCO1)c1cccc(Oc2ccccc2)c1 (centres undefined)	n	n	x	53.4	33.5
O=CN1CCN(C[C@H](O)CN2CCCCC2)CC1	n	x	x	x	x
O=C(CC(Sc1ccc(Br)cc1)C(=O)O)c1ccc(F)cc1 (centres undefined)	n	n	n	n	n
Cc1cc(-c2nnc(-c3cccc(Cl)c3)o2)no1	n	n	n	92.6	37.3
CCC(C(=O)NCCc1c[nH]c2ccc(C)cc12)c1ccccc1 (centres undefined)	n	n	n	n	n
O=S(=O)(c1ccc2ccccc2c1)N1CCN(CCO)CC1	n	n	n	n	n
O=C(Nc1ccnn1C1CCN(C(=O)c2ccccc2C(F)(F)F)CC1)C1CC1	u	n	x	n	26.6
Cc1c(C(=O)N2CCc3ccccc32)oc2c1C(=O)CC(C)(C)C2	n	n	n	69.0	32.1
Clc1ccc(OCc2nc(-c3ccccn3)n[nH]2)cc1	n	n	n	20.8	40.3
CNc1cc(-c2ccccc2C(F)(F)F)ncn1	x	x	n	x	x
COc1c(OC)c(O)c2c(=O)cc(-c3c(O)cccc3O)oc2c1OC	u	n	n	n	17.5
COC(=O)c1ccc(CS(=O)(=O)c2ccc(C)cc2)o1	n	n	n	n	n
